AMA1 RON2 block = AMA1-RON2 (P. falciparum) interaction inhibition; Potency, µM (series often up to 58.2 µM), usual class: inhibitors; 0.2% of 360,000 active; AlphaScreen AMA1-biotinylated RON2 peptide binding; further: nearly all actives have a fitted effect of over 45% in size
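AMA1 (3D7) with his tag at 25 nM final met compounds first, then biotinylated RON2 peptide at 25 nM; detection used donor plus acceptor beads, 10 µg/mL apiece, read by AlphaScreen after 30 min at room temperature.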
Pf growth 96h = P. falciparum growth inhibition at 96 hours; P. falciparum luciferase reporter growth, 96 h; Potency, µM (highest dose often 28.7 µM), actives largely listed as inhibitors; 6.9% of 320,000 active
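P. falciparum expressing integrated firefly luciferase, in erythrocytes at 2% hematocrit, 0.05% parasitemia, incubated with compounds 96 h at 37 C, 5% CO2. Growth inhibition read as loss of luminescence; two-generation exposure targets delayed-death apicoplast inhibitors.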
Pf growth 48h = P. falciparum growth inhibition at 48 hours (one generation) | 5.9% of 310,000 active | AID 504832 | P. falciparum luciferase growth in erythrocytes, 48 h | Potency, µM (highest dose often 28.7 µM), most hits filed as inhibitors
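Luciferase-expressing P. falciparum in infected erythrocytes (2% hematocrit, 0.1% parasitemia final) in RPMI 1640/0.5% Albumax were exposed to compound for 48 hours at 37 C, 5% CO2; growth read as luminescence.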
Shiga toxin inh = Shiga toxin inhibition. AID 2315. 9.2% of 290,000 active. inhibition, % at 38.7 µM. Vero cells, Shiga toxin protein synthesis inhibition reporter; in the data active means inhibition mostly above about 28%, no sharp cut-off; inactive means mostly below about 43%
SARS PLP yeast = blocks SARS-CoV papain-like protease in a yeast assay | Potency, µM (series often up to 32.9 µM), actives largely listed as activators | 0.19% of 330,000 active | S. cerevisiae expressing SARS-CoV PLpro, growth rescue; calls by dose curve; further: nearly all actives have a fitted effect of over 55% in size
Cycloheximide cs = counter-screen for Shiga toxin inhibitors: cycloheximide protein synthesis inhibition; max response, %; 12% of 300,000 active; cell reporter, cycloheximide protein synthesis inhibition counterscreen; in the data active means max response mostly above about 13%, no sharp cut-off; inactive means mostly below about 14%; further: read at 38.3 µM for the half of the compounds with a filed dose
A number is an active result; . = inactive; ? = inconclusive; / = not tested or not shown; [ ] = dose if it differs, or a comment. An excerpt weighted towards active compounds, which were near 19% of everything screened. Unless noted, the call rests on the fitted dose curve; in most records, active means well fitted curve in the direction sought with a large enough effect; inconclusive means small, poorly fitted or top-dose-only effect, or another doubt; inactive means no such curve, though single readings can be large; an effect the other way counts as inactive or inconclusive.

SMILES	AMA1 RON2 block	Pf growth 96h	Pf growth 48h	Shiga toxin inh	SARS PLP yeast	Cycloheximide cs
O=C(CSc1cccc[n+]1[O-])Nc1ccc([N+](=O)[O-])cc1Cl	.	.	.	.	.	.
O=C(Nc1cccc(-c2nn[nH]n2)c1)c1cccs1	.	?	.	.	.	.
COC(=O)c1ccc(CSCC(=O)Nc2cc(OC)cc(OC)c2)o1	.	.	.	.	.	.
COc1ccc(C(=O)N/N=C(\C)c2cccc(NC(=O)c3ccc(F)cc3)c2)c(OC)c1	.	.	.	.	.	26
Cc1ccc(/C=C2/CCc3c([nH]c4ccccc34)C2=O)cc1	.	.	.	52.4	.	28.6
COC(=O)c1ccccc1NC(=O)COc1ccccc1[N+](=O)[O-]	.	.	.	.	.	.
COc1ccccc1Nc1nc(-c2sc(NC(=O)CC(C)C)nc2C)cs1	.	1.9µM	?	.	.	.
Cc1cc(C(=O)Nc2c(C)n(C)n(-c3ccccc3)c2=O)on1	.	4.7µM	/	.	.	.
Cc1nn(C)c(Sc2ccccn2)c1[N+](=O)[O-]	.	?	.	.	.	.
Fc1ccccc1Nc1n[nH]c(=S)s1	.	.	.	69	.	26
Cc1ccc2nc(-c3ccccc3N)[nH]c2c1	.	.	.	.	.	41
Cc1cc(=O)[nH]c(SCCOc2ccc(OC(C)C)cc2)n1	.	.	.	47	.	31
O=C(CCn1c(=O)c2cccn2c2cccnc21)NCc1cccc(Cl)c1	.	?	.	.	.	.
COCCCn1cnnc1SC(C)C(=O)Nc1ccc(S(=O)(=O)N2CCOCC2)cc1 (stereo not given)	.	/	/	/	.	/
O=C(NN1CCOCC1)c1ccc(Cl)c([N+](=O)[O-])c1	.	.	.	61.5	.	26.6
CC(=O)c1ccc(OCc2cccc(C(F)(F)F)c2)cc1O	.	?	.	43	.	29
CN(C)CCN(C(=O)CCS(=O)(=O)c1ccccc1)c1nc2c(F)cccc2s1	.	2.6µM	.	.	.	.
COc1cc(C#N)c(N=C(SCC#N)N2CCOCC2)cc1OC	.	.	.	.	.	.
O=C(O)c1ccccc1OC(C(=O)Nc1cc(Cl)cc(Cl)c1)c1ccccc1 (stereo not given)	.	?	11.7µM	.	.	.
Cn1c(-c2ccccc2)cccc1=O	.	.	.	.	.	.
Cc1c(C(=O)NN2CCCCC2)nn(-c2ccc(Cl)cc2Cl)c1-c1ccc(Cl)cc1	/	8.5µM	?	/	/	/
CC1CCCCN1C(=O)C1CC(c2ccc(F)cc2)=NO1 (stereo not given)	.	?	.	90	.	59
COc1ccc(/C=N/NC(=O)c2cccnc2)c(C(=O)O)c1OC	.	.	.	.	.	.
CC(=O)c1c(C)[nH]c(C(=O)Nc2ccc(C)c(S(=O)(=O)Nc3ccc(C)cc3C)c2)c1C	.	?	13µM	.	.	.
C[C@H](NC(=O)[C@@H]1CCCN1C(=O)[C@@H]1CCCN1C(=O)c1cccc(Cl)c1)c1ccccc1	.	/	/	/	/	/
SMILES	AMA1 RON2 block	Pf growth 96h	Pf growth 48h	Shiga toxin inh	SARS PLP yeast	Cycloheximide cs
Cc1ccnc(SCCn2c(N3CCOCC3)nc3c2c(=O)[nH]c(=O)n3C)n1	.	/	/	/	/	/
O=[N+]([O-])c1ccc(NC(=S)N2CCN(c3ccccc3)CC2)cc1	.	.	.	.	.	.
CC(C)(C)C(=O)N1CCc2cc(-c3csc(N)n3)ccc21	.	.	.	.	.	.
Cc1ccc(Cn2nnc3c(=O)[nH]c(C(=O)NCc4ccco4)nc32)cc1	.	/	.	111	.	25
Cc1ccc(CC(=O)Nc2nc3c(s2)CCCC3)cc1	.	/	.	.	.	.
CC1CCCCC1NC(=O)CSc1ncnc2sccc12 (stereo not given)	.	/	/	/	/	/
CC(C)(C)c1ccc(C(=O)N/N=C/c2ccc(OCCCF)cc2)cc1	.	.	?	.	.	.
Cc1cccc(-n2ncc3c2CCCC3NC(=O)CCN2CCCO2)c1C (stereo not given)	.	?	.	.	?	.
O=C1C=C(NC2=CC3OC(c4ccccc4)OCC3OC2=O)CCC1 (stereo not given)	.	.	.	35	.	27
CCOc1ccccc1-n1nnnc1SCC(=O)NC(=O)Cc1ccccc1	.	.	?	/	.	/
CC(=O)c1ccc(OCCCC(=O)OCC(=O)Nc2c(C)nn(-c3ccccc3)c2C)cc1	.	.	?	/	.	/
Clc1ccc(NCc2ccsc2)cc1	/	.	.	27	.	13
COc1ccccc1NC(=O)CSc1nncs1	.	/	/	/	.	/
CNC(=S)N1CCN(c2nc3ccccc3s2)CC1	.	.	.	69.5	.	46.3
Nc1c(C(=O)c2ccc(Cl)cc2)sc2nsc(SCCN3CCOCC3)c12	.	.	.	.	.	.
Fc1cccc(Cl)c1CSc1nnc2ccccn12	.	.	.	91	.	42
CCCCc1nnc(NC(=O)c2ccc(N3CCCC3=O)cc2)s1	.	.	.	/	/	/
Cc1c(Nc2ccc3nonc3c2[N+](=O)[O-])c(=O)n(-c2ccccc2)n1C	.	0.66µM	.	.	.	.
Cc1ccc(C(=O)CSc2nnc(-c3cccs3)n2C)o1	.	?	/	.	.	.
O=C(c1ccncc1)N1CCN(S(=O)(=O)c2ccc(F)cc2)CC1	.	.	.	.	.	.
CCOC(=O)Cn1cnc2c(cnn2-c2ccc(OC)cc2)c1=O	.	?	.	59.7	?	28.6
CCC(=O)Nc1ccc2nc(C3CC3)n(Cc3ccc(C(C)(C)C)cc3)c(=O)c2c1	.	.	.	90	.	57
COc1ccc(S(=O)(=O)N(CC(=O)NCc2ccco2)c2ccccc2)cc1	.	?	/	.	.	.
COc1ccc(CNS(=O)(=O)c2cc(CN3C(=O)c4cccnc4C3=O)ccc2OC)cc1	.	14.7µM	.	.	.	.
COc1cc(CO)ccc1OCc1ccc(Cl)nc1	.	.	.	149	.	51
SMILES	AMA1 RON2 block	Pf growth 96h	Pf growth 48h	Shiga toxin inh	SARS PLP yeast	Cycloheximide cs
O=C(NC(Cc1ccccc1)C(=O)O)/C(=C/c1ccc([N+](=O)[O-])cc1)NC(=O)c1ccco1 (stereo not given)	.	.	.	.	.	.
O=C(c1ccccc1)c1c[nH]c2ccccc12	.	.	?	64	.	35
CCc1ccc(C(=O)NC2CCCCC2)s1	.	/	.	67	.	53
Cc1cc(C)n(-c2ncc(-c3ccccc3)nn2)n1	.	?	/	90	.	57
Cc1ccc2cc3c(nc2c1)OCC3	.	.	.	47.4	.	32.0
CC(C)c1ccc(/C=C/C(=O)CCC(=O)O)cc1	.	.	.	.	.	43

Screening results: PubChem BioAssay, National Center for Advancing Translational Sciences (NCATS)
